# Hits are enriched below; roughly 8.3% of the tested compounds scored in any of these assays.
# Giardia killer – Giardia lamblia killing; 340,000 compounds, 0.15% hits; activity change, % at 7.66 µM, hits read low; Giardia lamblia trophozoite viability; in the data active = activity change below about -80%; inconclusive = between about -30% and that limit;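 also: parasites exposed to compound for two days anaerobically before the ATP read; % is scaled to controls: 0 for no effect and ±100 for the full control effect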
#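 Killing of trophozoites was scored by loss of ATP luminescence after a 48 hrs anaerobic exposure to compounds at 37 deg C, using 100 cells per well.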
# SW480 rereplic – inducers of DNA re-replication in SW480 colon cancer cells | 340,000 compounds, 1.8% hits | Potency, µM (doses to about 46.1 µM), for the others: top-dose re-replication activation, hits mostly activators | SW480 DNA re-replication, Hoechst DNA content imaging, 48 h; also: potency is read from the fitted curve at half-maximal effect; % of control where 0% means no effect; nearly all actives have a fitted effect of over 55% in size
#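 Cells (250 per well) received 23 nL compound or DMSO by pin tool and were kept 48 hr at 37 C, 5% CO2. Nuclei were then stained with Hoechst for 40 min and scanned for DNA content.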
# Gal4-VP16 FLuc – counter-screen for ROR gamma inhibitors: Gal4-VP16 reporter; Drosophila S2 Gal4-VP16 UAS-luciferase, luminescence, 20 h; Potency, µM (doses to about 53.6 µM), for inactives: at the top dose activity, negative = inhibition, usual class: inhibitors; 310,000 compounds, 3.5% hits; AID 2546;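 also: Gal4-VP16 expression switched on by copper sulfate through the metallothionein promoter; potency is read from the fitted curve at half-maximal effect; % is scaled to controls: 0 for no effect and ±100 for the full control effect; nearly all actives have a fitted effect of over 50% in size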
# MCF10A rerep – DNA re-replication induction in MCF 10a cells | MCF 10A DNA re-replication, Hoechst nuclear intensity, 48 h | Potency, µM (highest dose often 46.1 µM), inactives show at the top dose activity, positive = re-replication, most hits filed as activators | 350,000 compounds, 2.9% hits; also: potency is read from the fitted curve at half-maximal effect; % of control where 0% means no effect; nearly all actives have a fitted effect of over 50% in size
# BCR signal inh – chronic active BCR signaling inhibition. 340,000 compounds, 0.05% hits. Potency, µM (series often up to 46.1 µM), for inactives: at the top dose activity change, negative = inhibition, actives largely listed as inhibitors. ABC-DLBCL IkBa-CBG/CBR reporter, luminescence ratio, 4 h; active = well fitted inhibition curve with a large enough effect in the signal ratio, with a control signal flat, not every such curve was filed as active; inconclusive = small, poorly fitted or top-dose-only effect, or effect the other way, or a change in a side signal; the % refers to the signal ratio;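 also: potency is read from the fitted curve at half-maximal effect; plate controls were basal doxycycline-induced cells for no effect and cells given 10 µM MG132 for full effect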
#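 Cell line TMD8 (human ABC DLBCL), stably expressing tet-inducible CBG68-IkBa fusion and CBR; IMDM/0.5% FBS; cpd up to 46 uM; dox induction, 4 h, 37C/5% CO2; dual luminescence; green/red ratio; MG132 control.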
# RORgamma inh – blocks mouse ROR gamma transcriptional activity; Drosophila S2 Gal4-RORgamma UAS-luciferase reporter, 20 h; Potency, µM (titrated, usually from 53.6 µM), without a hit: at the top dose activity change, negative = inhibition, hits mostly inhibitors; 310,000 compounds, 5.4% hits; AID 2551; also: potency is read from the fitted curve at half-maximal effect; % is scaled to controls: 0 for no effect and ±100 for the full control effect; nearly all actives have a fitted effect of over 60% in size
# Target sequence (P51450 whole entry, looked up, the tested form may be a part): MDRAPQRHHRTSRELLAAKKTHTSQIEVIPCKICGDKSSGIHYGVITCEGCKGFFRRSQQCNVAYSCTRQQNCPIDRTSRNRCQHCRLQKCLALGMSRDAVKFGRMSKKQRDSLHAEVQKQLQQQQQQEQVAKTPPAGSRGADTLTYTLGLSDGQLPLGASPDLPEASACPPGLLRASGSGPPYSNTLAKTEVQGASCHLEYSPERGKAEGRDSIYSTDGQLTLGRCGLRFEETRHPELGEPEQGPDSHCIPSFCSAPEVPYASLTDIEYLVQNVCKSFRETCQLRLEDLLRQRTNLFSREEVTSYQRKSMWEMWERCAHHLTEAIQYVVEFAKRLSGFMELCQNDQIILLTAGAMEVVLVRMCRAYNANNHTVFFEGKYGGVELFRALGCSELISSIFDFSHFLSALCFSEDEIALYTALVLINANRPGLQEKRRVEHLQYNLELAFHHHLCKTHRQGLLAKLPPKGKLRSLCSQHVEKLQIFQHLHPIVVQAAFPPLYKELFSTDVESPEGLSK
#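 A Gal4/UAS one-hybrid system in insect cells: metallothionein-promoter Gal4–ROR gamma fusion plus Photinus luciferase reporter. Copper sulfate 700 uM final, 20 hr ambient incubation, luminescent detection after 10 min with reagent.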
# * = called active by the depositor; ? = inconclusive; / = no result given; [ ] = remark or other dose. Unless noted, calls follow the shape of the dose curve; as a rule, active = well fitted curve in the direction sought with a large enough effect; inconclusive = small, poorly fitted or top-dose-only effect, or another doubt; inactive = no such curve, though single readings can be large; an effect the other way counts as inactive or inconclusive.
SMILES,Giardia killer,SW480 rereplic,Gal4-VP16 FLuc,MCF10A rerep,BCR signal inh,RORgamma inh
COc1ccc(CCN2CCCC(CN(C)Cc3cccc(OC)c3)C2)cc1 (stereo not drawn),-26,0%,2%,5%,-6%,0%
CCOC(=O)C1=C(C)NC(=S)NC1c1cc(C)sc1C (stereo not drawn),20,-26%,-3%,9%,-1%,0%
COC(=O)CCC(=O)NC(=S)Nc1sc(C)c(C)c1C(N)=O,-22,?,-1%,1.2µM*,?,29%
O=C(COc1ccc(F)cc1)N/N=C/c1cccc2cccnc12,?,?,/,1%,/,/
CCOC(=O)c1ccc2c(c1)[nH]c(=S)n2CC,4,0%,?,5%,?,8.9µM*
N#Cc1c(NC(=O)C2CC(c3ccccc3O)=NO2)sc2c1CCC2 (stereo not drawn),23,-39%,?,?,10%,?
COc1ccccc1-c1nc(-c2ccccc2)nc(N2CCN(C)CC2)c1C#N,0,?,-19%,?,-9%,14µM*
Cc1cccc(N2C(=O)N(CC(=O)C(C)(C)C)c3ccccc3S2(=O)=O)c1C,/,/,/,/,0%,/
Cc1ccc(S(=O)(=O)N2CCN(c3nc(-c4cccs4)nc4ncccc34)CC2)cc1,3,/,/,/,/,/
c1ccc(-c2nc(N3CCN(c4ccccc4)CC3)nc(-n3ccnc3)n2)cc1,-9,?,16µM*,7.3µM*,-8%,13µM*
O=C1c2cccc(OCc3ccc(F)cc3)c2CCN1Cc1ccc(F)cc1,-17,8%,?,21µM*,?,?
CN1C2C=C3C(C#N)=C(N)C(C#N)(C#N)[C@H](c4c(F)cccc4F)[C@H]3C1CC2 (stereo partly drawn),6,-4%,0%,1%,-7%,-29%
O=C(CCCN1C(=O)/C(=C/c2cccc(Br)c2)SC1=S)N1CCOCC1,-15,5%,-1%,20%,?,-33%
Cc1nc(C)c(C(=O)N/N=C/c2c[nH]c3ccccc23)s1,19,?,-2%,?,?,-10%
Cc1ccc(-n2c(SCC(=O)Nc3cccc(Cl)c3)nc3n[nH]c(C)c3c2=N)cc1,/,/,/,/,-18%,/
C=CCn1c(CCNC(=O)c2ccc(Cl)c(Cl)c2)nnc1SCCOc1ccc(OC)cc1,13,10%,?,21µM*,-1%,?
Cc1ccc2nc(SC(C(=O)c3ccccc3)c3ccccc3)nc(C)c2c1 (stereo not drawn),16,-4%,16µM*,11%,0%,?
O=c1cnc2cnc(Oc3cccc(Cl)c3)nc2n1C1CC1,/,/,-9%,/,/,4%
O=C(Cn1c(=O)n2nc(-c3cccc(F)c3)nc2c2ccccc21)N1CCN(c2ccc(F)cc2)CC1,/,/,/,/,-1%,/
CN1CCc2c(sc(NC(=O)CS(=O)(=O)c3ccc(F)cc3)c2C(N)=O)C1,6,-2%,/,-1%,-8%,/
CC1C/C(=C\c2cccnc2)C(=O)/C(=C/c2cccnc2)C1 (stereo not drawn),?,?,0.63µM*,?,?,1.1µM*
Cc1ccc(NC(=S)NC2CCSc3ccccc32)cc1C (stereo not drawn),-3,18µM*,4µM*,18µM*,?,3.5µM*
c1ccc(N(c2ccccc2)c2nc(-n3ccnc3)nc(-n3ccnc3)n2)cc1,-6,14%,-13%,20µM*,-7%,-28%
C[C@H](O)C(N)C(=O)O (stereo partly drawn),/,/,-5%,/,/,-29%
Cc1cc(C(=O)N/N=C/c2ccc(C)o2)c2ccccc2n1,15,5.8µM*,?,1.8µM*,?,?
SMILES,Giardia killer,SW480 rereplic,Gal4-VP16 FLuc,MCF10A rerep,BCR signal inh,RORgamma inh
Cc1cc(C)nc(N/N=C/c2sccc2C)n1,-9,10%,-23%,16%,?,?
CCc1ccc(OC(=O)/C=C/c2ccco2)cc1,-26,-12%,1%,-2%,?,10%
CCOC(=O)C1(Cc2cccc(Cl)c2)CCCN(C(=O)c2ccoc2C)C1 (stereo not drawn),-4,16µM*,-6%,?,0%,24%
COc1ccc(-c2nc(N3CCC(C)CC3)[nH]c(=O)c2C#N)cc1,-13,?,-4%,3.7µM*,?,7%
COC(=O)NC(C)N1C(=O)C2C3C=CC(C3)C2C1=O (stereo not drawn),10,-1%,3%,-2%,0%,0%
CC(C)CN(C(=O)c1ccc2c(c1)OCCO2)c1c(N)n(Cc2ccccc2)c(=O)[nH]c1=O,12,-1%,/,-2%,5%,/
COc1ccc(C(=O)c2ccc(OC)cc2OC)cc1,-11,?,-7%,16µM*,-8%,-2%
CC(C)(C)c1ccc(C(=O)NC(=S)NNC(=O)c2cccs2)cc1,-17,69%,7.1µM*,?,-8%,4µM*
CCN(CC)S(=O)(=O)c1cc(NC(=O)C(C)N2CCN(Cc3ccc4c(c3)OCO4)CC2)ccc1C (stereo not drawn),2,15µM*,8%,?,-5%,12%
COCCN1C=C(C(=O)OC)C(c2ccccc2Cl)C(C(=O)OC)=C1,-11,21µM*,-6%,13µM*,3%,26%
CCOC(=O)C1(Cc2cccc(OC)c2)CCCN(Cc2nccn2CC)C1 (stereo not drawn),-2,7%,?,8%,8%,3.5µM*
Cc1ccc(OC(C)C(=O)Nc2ccncc2)cc1 (stereo not drawn),16,-1%,18µM*,0%,5%,?
N=C1N(c2ccccc2)C(=S)C(=Nc2ccccc2)N1c1ccccc1,6,?,/,18µM*,/,/
Cc1ccc(-n2nc3cc(C)c(N)cc3n2)cc1,-28,?,?,18µM*,?,-24%
CCOC(=O)N1CCN(C(=O)c2ccc(Cn3c(=S)[nH]c4cc(C(=O)OC)ccc4c3=O)cc2)CC1,-11,-12%,-13%,0%,?,-41%
O=C(Nc1nc2ccccc2[nH]1)c1ccc(Cl)c(S(=O)(=O)N2CCCC2)c1,-3,?,8.9µM*,?,-22%,6.3µM*
Cc1nn(CC(=O)N2CCC(C)CC2)c(=O)c2nn(-c3ccccc3)c(C)c12,-6,-21%,-8%,1%,1%,3%
